Results: PubChem BioAssay (EPA / NIEHS)
Values joined by “and” are separate entries in the source; they are usually repeats but may differ in a detail not shown here. Equal entries are not always repeated. The source holds several records for some structures; these can differ, active in one and inactive in another. Active and inactive are the calls of the source. Rule for the calls: active = hit-call score of the fitted dose curve at least 0.9, where 1 is the maximum; inactive = score below 0.9.

Key:
[1] = read-out: urokinase plasminogen activator (uPA), PLAU (gene 5328); assay: BSK_KF3CT_uPA: BioMAP Diversity Plus: KF3CT Assay for urokinase plasminogen activator (uPA) Biomarker Activity (AID 2283075); conditions: primary human keratinocytes with fibroblasts; actives raise or lower the signal
Summary of the method: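 Human keratinocyte plus foreskin fibroblast primary co-culture exposed to chemical for 24 h. uPA levels were quantified by ELISA, and activity was fitted bidirectionally against a DMSO negative-control baseline.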

CD40, CD40 (gene 958) [2] = assay: BSK_LPS_CD40: BioMAP Diversity Plus: LPS Assay for CD40 Biomarker Activity (AID 2283076); conditions: primary human HUVEC with PBMC; actives raise or lower the signal
Summary of the method: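 ELISA readout of CD40 in HUVEC/PBMC co-culture (BSK_LPS system), 24 h post-dosing; bidirectional curve fit, DMSO baseline; parallel SRB total-protein staining for cytotoxicity.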

[3] = read-out: E-selectin (Homo sapiens) (UniProt P16581); assay: BSK_LPS_Eselectin: BioMAP Diversity Plus: LPS Assay for Eselectin Biomarker Activity (AID 2283077); conditions: primary human HUVEC with PBMC; actives raise or lower the signal
Summary of the method: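 ELISA readout of E-selectin, 24 h post-dose, HUVEC + PBMC co-culture (LPS system). Gain or loss of signal vs DMSO baseline, bidirectional fit.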

[4] = read-out: Interleukin-8 (IL8), CXCL8 (gene 3576); assay: BSK_LPS_IL8: BioMAP Diversity Plus: LPS Assay for Interleukin-8 (IL8) Biomarker Activity (AID 2283078); conditions: primary human HUVEC with PBMC; actives raise or lower the signal
Summary of the method: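 HUVEC + PBMC co-culture, LPS-activated; test chemicals dosed, IL-8 read by ELISA at 24 h. Bidirectional curve fit vs DMSO baseline (gain or loss of signal).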

[5] = BSK_LPS_SRB: Viability Assessment in the BioMAP Diversity Plus: LPS Assay (AID 2283079); conditions: primary human HUVEC with PBMC;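 note: total protein by sulforhodamine B absorbance as a cytotoxicity measure; measured one day after compound addition; fitted in both directions against DMSO so loss or gain of signal counts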
Summary of the method: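 HUVEC + PBMC co-culture, LPS-stimulated; compound 24 h. 10% TCA fix, 0.1% SRB stain, A560. Bidirectional fit vs DMSO.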

[6] = read-out: Interleukin-1 alpha (IL1a), IL1A (gene 3552); assay: BSK_LPS_IL1a: BioMAP Diversity Plus: LPS Assay for Interleukin-1 alpha (IL1a) Biomarker Activity (AID 2283080); conditions: primary human HUVEC with PBMC; actives raise or lower the signal
Summary of the method: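 HUVEC/PBMC co-culture, LPS system; 24 h after dosing; IL-1a by ELISA; gain or loss of signal fitted bidirectionally vs DMSO baseline.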

[7] = read-out: Monocyte Chemoattractant Protein-1 (MCP1), CCL2 (gene 6347); assay: BSK_LPS_MCP1: BioMAP Diversity Plus: LPS Assay for Monocyte Chemoattractant Protein-1 (MCP1) Biomarker Activity (AID 2283081); conditions: primary human HUVEC with PBMC; actives raise or lower the signal
Summary of the method: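 ELISA read-out of MCP-1 after 24 h chemical dosing of a human umbilical vein endothelial cell/peripheral blood mononuclear cell co-culture stimulated with LPS. Gain or loss of signal fitted relative to DMSO controls.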

[8] = BSK_LPS_PGE2: BioMAP Diversity Plus: LPS Assay for Prostaglandin E2 (PGE2) Biomarker Activity (AID 2283082); conditions: primary human HUVEC with PBMC; actives raise or lower the signal;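 for AC50: secreted prostaglandin E2 measured by ELISA in LPS-stimulated co-culture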
Summary of the method: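 HUVEC plus human PBMC co-culture stimulated with LPS; secreted PGE2 quantified by ELISA 24 h after chemical dosing. Activity fitted bidirectionally against DMSO baseline; parallel SRB staining (0.1% SRB after 10% TCA fixation, 560 nm) flags overt cytotoxicity.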

[9] = read-out: Macrophage colony-stimulating factor (MCSF), CSF1 (gene 1435); assay: BSK_LPS_MCSF: BioMAP Diversity Plus: LPS Assay for Macrophage colony-stimulating factor (MCSF) Biomarker Activity (AID 2283083); conditions: primary human HUVEC with PBMC; actives raise or lower the signal
Summary of the method: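 HUVEC + PBMC co-culture (human primary), 24 h post-dose; M-CSF by ELISA; gain/loss of signal fitted bidirectionally vs DMSO baseline.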

[10] = read-out: Tissue Factor, F3 (gene 2152); assay: BSK_LPS_TissueFactor: BioMAP Diversity Plus: LPS Assay for Tissue Factor Biomarker Activity (AID 2283084); conditions: primary human HUVEC with PBMC; actives raise or lower the signal
Summary of the method: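 HUVEC/PBMC co-culture, LPS-activated; CD142 ELISA read 24 h post-dose; bidirectional curve fit vs DMSO negative control.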

[11] = read-out: Tumor necrosis factor (Homo sapiens) (UniProt P01375); assay: BSK_LPS_TNFa: BioMAP Diversity Plus: LPS Assay for Tumour Necrosis Factor alpha (TNFa) Biomarker Activity (AID 2283085); conditions: primary human HUVEC with PBMC; actives raise or lower the signal
Summary of the method: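 Human umbilical vein endothelial cells co-cultured with PBMC and stimulated with LPS. TNFa was measured by ELISA 24 h after chemical dosing, fitted bidirectionally relative to DMSO.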

[12] = read-out: Vascular cell adhesion molecule 1 (VCAM1), VCAM1 (gene 7412); assay: BSK_LPS_VCAM1: BioMAP Diversity Plus: LPS Assay for Vascular cell adhesion molecule 1 (VCAM1) Biomarker Activity (AID 2283086); conditions: primary human HUVEC with PBMC; actives raise or lower the signal
Summary of the method: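 Human umbilical vein endothelial cells co-cultured with PBMC and stimulated with LPS; VCAM-1 measured by ELISA 24 h after dosing. Bidirectional curve fitting against DMSO baseline; cytotoxicity tracked in parallel by SRB total-protein staining.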

CD38, CD38 (gene 952) = assay: BSK_SAg_CD38: BioMAP Diversity Plus: SAg Assay for CD38 Biomarker Activity (AID 2283087); conditions: primary human HUVEC with PBMC; actives raise or lower the signal
Summary of the method: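 Human HUVEC plus PBMC co-culture stimulated with superantigen; CD38 measured by ELISA 24 h after chemical dosing. Fluorescence read-out, bidirectional fit against DMSO; cytotoxicity tracked in parallel by SRB and Alamar Blue.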

CD40, CD40 (gene 958) [13] = assay: BSK_SAg_CD40: BioMAP Diversity Plus: SAg Assay for CD40 Biomarker Activity (AID 2283088); conditions: primary human HUVEC with PBMC; actives raise or lower the signal
Summary of the method: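 HUVEC/PBMC co-culture, 24 h post-dose; CD40 by ELISA, fluorescence intensity; bidirectional fit vs DMSO negative control.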

CD69, CD69 (gene 969) = assay: BSK_SAg_CD69: BioMAP Diversity Plus: SAg Assay for CD69 Biomarker Activity (AID 2283089); conditions: primary human HUVEC with PBMC; actives raise or lower the signal;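 for AC50: cell surface CD69 protein quantified by ELISA with fluorescence detection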
Summary of the method: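 Values derive from bidirectional fitting relative to DMSO vehicle. Cells: umbilical vein endothelium plus peripheral blood mononuclear cells, treated 24 h before fluorescent ELISA for CD69.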

[14] = read-out: Monocyte Chemoattractant Protein-1 (MCP1), CCL2 (gene 6347); assay: BSK_SAg_MCP1: BioMAP Diversity Plus: SAg Assay for Monocyte Chemoattractant Protein-1 (MCP1) Biomarker Activity (AID 2283090); conditions: primary human HUVEC with PBMC; actives raise or lower the signal
Summary of the method: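 MCP-1 levels in the endothelial–PBMC SAg co-culture were quantified by ELISA at 24 h post-dosing; both increases and decreases versus DMSO scored. Cytotoxicity monitored by SRB total protein in parallel cultures.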

[15] = read-out: E-selectin (Homo sapiens) (UniProt P16581); assay: BSK_SAg_Eselectin: BioMAP Diversity Plus: SAg Assay for Eselectin Biomarker Activity (AID 2283091); conditions: primary human HUVEC with PBMC; actives raise or lower the signal
Summary of the method: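 E-selectin ELISA readout at 24 h post-dosing in human umbilical vein endothelial cell/PBMC co-culture; gain or loss of signal fitted relative to DMSO baseline.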

[16] = read-out: Monokine induced gamma interferon (MIG), CXCL9 (gene 4283); assay: BSK_SAg_MIG: BioMAP Diversity Plus: SAg Assay for Monokine induced gamma interferon (MIG) Biomarker Activity (AID 2283092); conditions: primary human HUVEC with PBMC; actives raise or lower the signal
Summary of the method: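 Values reflect bidirectional fitting of ELISA-measured MIG against DMSO vehicle, taken 24 h after dosing of a co-culture of human umbilical vein endothelial cells and peripheral blood mononuclear cells.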

[17] = BSK_SAg_PBMCCytotoxicity: PBMC Cytotoxicity Assessment in the BioMAP Diversity Plus: SAg Assay (AID 2283093); conditions: primary human HUVEC with PBMC;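 note: PBMC viability measured as Alamar Blue reduction fluorescence at 546/580 nm; fitted both ways against DMSO so a hit may be loss or gain of signal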
Summary of the method: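 Human umbilical vein endothelial cells co-cultured with PBMC; PBMC (75,000/well) pre-treated with compound 1 h, then activated with SEB and TSST-1 (20 ng/mL final each) for 90 h. Alamar Blue added 6 h, fluorescence 546/580 nm; bidirectional fit versus DMSO.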

[18] = read-out: Interleukin-8 (IL8), CXCL8 (gene 3576); assay: BSK_SAg_IL8: BioMAP Diversity Plus: SAg Assay for Interleukin-8 (IL8) Biomarker Activity (AID 2283094); conditions: primary human HUVEC with PBMC; actives raise or lower the signal
Summary of the method: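 Human umbilical vein endothelial cells co-cultured with PBMC, stimulated with superantigen; IL-8 measured by ELISA 24 h after chemical dosing. Bidirectional fitting versus DMSO; SRB staining in parallel cultures tracks cytotoxicity.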

Measured: AC50

Chain of Tumor necrosis factor (Homo sapiens) (P01375 whole entry, looked up): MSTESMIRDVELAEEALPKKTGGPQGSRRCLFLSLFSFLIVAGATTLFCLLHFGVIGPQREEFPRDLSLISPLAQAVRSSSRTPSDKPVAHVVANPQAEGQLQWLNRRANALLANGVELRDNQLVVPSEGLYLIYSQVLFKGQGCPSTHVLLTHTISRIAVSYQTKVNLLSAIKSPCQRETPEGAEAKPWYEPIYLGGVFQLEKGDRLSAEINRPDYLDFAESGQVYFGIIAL
Chain of E-selectin (Homo sapiens) (P16581 whole entry, looked up): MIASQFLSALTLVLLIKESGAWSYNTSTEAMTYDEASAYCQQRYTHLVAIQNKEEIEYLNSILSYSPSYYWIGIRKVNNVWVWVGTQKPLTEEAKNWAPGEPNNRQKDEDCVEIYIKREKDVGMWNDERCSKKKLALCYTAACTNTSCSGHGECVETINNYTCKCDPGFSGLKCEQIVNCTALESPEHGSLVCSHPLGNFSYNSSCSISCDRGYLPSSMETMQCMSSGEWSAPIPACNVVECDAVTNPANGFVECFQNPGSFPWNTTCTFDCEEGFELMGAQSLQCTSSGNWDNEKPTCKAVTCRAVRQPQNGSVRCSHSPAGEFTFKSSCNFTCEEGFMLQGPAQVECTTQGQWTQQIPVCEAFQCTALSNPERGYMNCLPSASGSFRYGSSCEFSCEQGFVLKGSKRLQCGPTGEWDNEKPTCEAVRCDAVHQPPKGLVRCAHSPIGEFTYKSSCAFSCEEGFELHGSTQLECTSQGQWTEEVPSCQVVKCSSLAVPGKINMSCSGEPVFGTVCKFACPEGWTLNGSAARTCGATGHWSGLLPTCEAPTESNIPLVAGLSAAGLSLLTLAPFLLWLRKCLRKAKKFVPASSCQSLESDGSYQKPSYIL

CC1(C)[C@H](C(=O)O[C@H](C#N)c2cccc(Oc3ccccc3)c2)[C@@H]1/C=C(\Cl)C(F)(F)F
inactive: [1] | CD40, CD40 (gene 958) [2] | [3] | [4] | [5] | [6] | [7] | [9] | [10] | [11] | [12] | CD38, CD38 (gene 952) | CD69, CD69 (gene 969) | [14] | [15] | [16] | [17] | [18]
active: [1] 0.12 µM | [4] 0.0495 µM | [6] 21.3 µM | [8] 904 nM and 862 nM | [11] 2.79 µM | CD38, CD38 (gene 952) 5.06 µM | CD40, CD40 (gene 958) [13] 4.51 µM | CD69, CD69 (gene 969) 3.39 µM

Cc1c([N+](=O)[O-])c(C)c([N+](=O)[O-])c(C(C)(C)C)c1[N+](=O)[O-]
active: [6] 11.4 µM | [11] 28 µM | CD38, CD38 (gene 952) 1.63 µM
inactive: all other assays above

Nc1c(Oc2ccccc2)cc(O)c2c1C(=O)c1ccccc1C2=O
active: [10] 2.54 µM | CD38, CD38 (gene 952) 10 µM | CD40, CD40 (gene 958) [13] 7.45 µM | [14] 0.803 µM | [15] 0.795 µM | [18] 1.56 µM
inactive: all other assays above

OCCN(CCO)CCO
inactive: all assays above

CCN(CC)C(=O)C(Cl)=C(C)OP(=O)(OC)OC
inactive: all assays above

C#CCOC(=O)/C=C(C)/C=C/CC(C)CCCC(C)C (stereo unspecified)
active: CD40, CD40 (gene 958) [2] 20 µM | [3] 20 µM | [4] 0.242 µM | CD69, CD69 (gene 969) 20 µM
inactive: all other assays above
